# Screening results: PubChem BioAssay, several laboratories
# EP2 mod – EP2 receptor (human) modulation. EP2-expressing cells, cAMP HTRF FRET, PGE2 co-stimulation. induction, % at 25 µM. 0.83% of 260,000 active;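 active means compounds whose cAMP rise, as percent of the full-agonist control response, exceeds 60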;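 further: rat C6 glioma line stably carrying human EP2 under a CMV promoter; the protocol text gives 20 µM as final concentration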
# Target sequence (P43116 whole entry, looked up): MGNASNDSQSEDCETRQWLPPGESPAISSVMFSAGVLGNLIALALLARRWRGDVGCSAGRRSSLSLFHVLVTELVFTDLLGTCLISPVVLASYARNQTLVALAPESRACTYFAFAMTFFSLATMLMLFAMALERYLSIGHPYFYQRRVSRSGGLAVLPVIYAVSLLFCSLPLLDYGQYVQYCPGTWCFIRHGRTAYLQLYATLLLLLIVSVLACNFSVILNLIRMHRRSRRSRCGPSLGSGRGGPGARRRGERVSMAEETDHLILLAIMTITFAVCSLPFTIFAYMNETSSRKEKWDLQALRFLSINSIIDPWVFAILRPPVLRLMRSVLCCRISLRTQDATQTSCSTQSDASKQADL
# HMGR II inh – blocks class II HMG-CoA reductase of Enterococcus faecalis. AID 1066. inhibition, % at 10 µM. 0.41% of 190,000 active. purified E. faecalis HMGR, NADPH absorbance 340 nm kinetic;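 active means inhibition above a set limit, the median over all tested compounds plus 3 SD, cut at about 9.5% in these data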;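 further: enzyme runs in reverse so mevalonate oxidation gives rising NADPH absorbance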
# EP2 antag – inhibitors of human EP2 prostaglandin E2 receptor | C6 glioma cells expressing human EP2, cAMP TR-FRET; cells stimulated with saturating PGE2 | inhibition, % at 25 µM | 0.52% of 260,000 active | AID 1422;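 active means percent inhibition above 40 after rounding to a whole number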;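 further: rat C6 glioma host cells with rolipram phosphodiesterase inhibitor present; the protocol text gives 20 µM as final concentration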
# GSH fluor – GSH bead compound fluorescence profile | GSH beads flow cytometry, compound fluorescence 488/530 nm; active compounds read high | fluorescence (KMESF) at 10 µM | 0.25% of 190,000 active; in the data active means fluorescence above about 89;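 further: glutathione beads carrying GST-tagged Bcl family fusion proteins plus one bare bead set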
# Avidin bead fluor – compound fluoresces at 488/530 nm on avidin beads. fluorescence (KMESF) at 10 µM. 0.38% of 220,000 active. AID 1775. compound fluorescence 488/530 nm, flow cytometry; active compounds read high; in the data active means fluorescence above about 47
# Numbers stand for hits; 0 = inactive; - = not tested or not shown; ! = not confirmed by another sample. Compounds with a hit are over-represented: about 2.1% of the library has one in this group of screens.
SMILES,EP2 mod,HMGR II inh,EP2 antag,GSH fluor,Avidin bead fluor
CCCCCCc1cc2cc(-c3nnc(-c4cc(OC)c(OC)c(OC)c4)o3)c(=O)oc2cc1O,0,0,0,113,0
O=C(/C=C/c1ccccc1)NCCc1c[nH]c2ccccc12,0,-,74.2,-,-
COc1ccc(C(C)C)cc1S(=O)(=O)N1Cc2ccccc2CC1C(N)=O (stereo unspecified),0,-,0,-,-
COC(CNC(=O)c1c[nH]c2ccc(S(=O)(=O)N3CCC4(CC3)OCCO4)cc2c1=O)OC,0,0,0,0,0
COC(=O)C(F)(F)Sc1c(C)[nH]c2ccccc12,0,0,0,0,143
NNc1nc(Nc2cccc(Cl)c2)nc(N2CCOCC2)n1,0,-,0,-,-
N#Cc1c(-c2ccc3c(c2)OCO3)cc(-c2ccc(F)cc2)nc1N,61.4,-,0,-,-
CCOc1ccc2[nH]cc(C(=O)NCCN(CC)CC)c(=O)c2c1,0,-,0,-,-
COc1ccccc1CNC(=O)c1ccc(OCc2c(C)noc2C)c(OC)c1,0,0,0,0,0
O=S1(=O)c2ccccc2N=NN1Cc1ccc(Cl)c(Cl)c1,0,0,45.1,0,0
O=C(c1cccs1)N1N=C(c2ccccc2)CC1c1ccccc1 (stereo unspecified),63,0,0,0,0
COC(=O)CSc1nnc(-c2ccc(OC)c(OC)c2)n1-c1ccccc1,0,-,0,-,-
Cc1c2cccc(Sc3ccccc3)c2c2c3c(cccc13)[S+](c1ccccc1)C2 (stereo unspecified),0,-,42.2,-,-
COc1ccc(C2C(C(C)=O)=C(Nc3ccccc3)CC(C)(O)C2C(C)=O)cc1OC (stereo unspecified),0,14,0,0,0
COc1ccc(-c2nc(-c3cc4ccccc4[nH]c3=O)no2)cc1,0,-,0,-,-
CCOc1ccc(NC(=O)C2CCN(c3cnccn3)CC2)cc1,0,-,0,-,-
CCN(CC)S(=O)(=O)C1CCS(=O)(=O)C1 (stereo unspecified),0,0,0,242,0
C=CCOc1cccc(/C=N/NC(=O)C(=O)NCc2ccco2)c1,0,0,-,0,0
Cc1ccc(CN(CCCn2ccnc2)Cc2cnc(N(C)C)nc2)s1,0,-,0,-,-
Cc1ccc(-c2nc3sc(C(N)=O)c(N)c3c3c2CCCC3)cc1,0,0,0,0,0
COc1ccc(C[C@H]2COC(=O)[C@@H]2Cc2ccc(OC3OC(CO)C(O)C(O)C3O)c(OC)c2)cc1OC (stereo partly specified),0,20,0,0,0
C[C@@H](Cn1nnc2ccccc21)NC(=O)c1cnccn1,0,-,0,-,-
COCCn1c(SCC(=O)Nc2ccc(C)cc2C)nc2ccccc2c1=O,0,-,0,-,-
CCCC(c1nnnn1C(C)(C)C)N(Cc1cc2cc(C)ccc2[nH]c1=O)C1CCCCC1 (stereo unspecified),65.9,-,0,-,-
COc1ccc(OC)c(-c2csc(N(C)C(=O)COc3ccc(C)cc3)n2)c1,0,-,53.9,-,-
SMILES,EP2 mod,HMGR II inh,EP2 antag,GSH fluor,Avidin bead fluor
O=C(CSc1nc2ccccc2o1)Nc1ccc(N2CCOCC2)c(Cl)c1,0,0,0,0,0
CC[C@H](CCC(C)[C@H]1CCC2C3CCC4C[C@@H](O)CC[C@]4(C)C3CC[C@@]21C)C(C)C (stereo partly specified),0,-,0,-,-
COc1cc(C=O)ccc1OCc1ccccc1Br,65,0,0,0,0
Cc1cc(OCc2nc(-c3ccc(NC(=O)c4cccnc4)cc3)no2)ccc1Cl,0,0,0,0,0
CC(C)(C)n1nnnc1C(c1cccc(C#N)c1)N1CCCc2ccccc21 (stereo unspecified),0,0,103.2!,0,0
COc1cc2[nH]c(=O)c(C(=O)NCc3cccnc3)c(O)c2cc1OC,0,-,0,-,-
Cc1nc2ccccc2n1CC(O)COc1ccccc1Cl (stereo unspecified),0,10.9,0,0,0
O=C(Nc1ccc2nc(-c3ccccc3)oc2c1)c1ccco1,0,0,42!,0,0
Cc1cccc(N2CCN(c3nc4ccccc4n4cnnc34)CC2)c1C,62.6,0,0,0,0
CCN(C(=O)Cn1cc(C(F)(F)F)ccc1=O)c1c(N)n(Cc2ccccc2)c(=O)[nH]c1=O,0,15.7,0,0,0
CCN1/C(=C\c2ccc3cc(C)ccc3[n+]2CC)Sc2cc(C)c(C)cc21,0,0,61,0,0
CCC(C)NC(=O)C1CCCN(S(=O)(=O)c2ccc(OC)cc2)C1 (stereo unspecified),0,-,0,-,-
COCCN1C(=O)C(O)=C(C(=O)c2ccco2)C1c1cccc2ccccc12 (stereo unspecified),0,-,0,-,-
CC1Cc2ccccc2N1C(=O)COC(=O)c1ccc(O)cc1 (stereo unspecified),0,-,0,-,0
CC(=O)CSc1nnc(NC(C)=O)s1,0,-,0,-,-
Cc1cc2c(s1)c1cnn(CC(=O)NC34CC5CC(CC(C5)C3)C4)c(=O)c1n2C,0,-,-,-,-
COc1ccc(CNC(=O)CN2CCN(Cc3ccc4c(c3)OCO4)CC2)cc1,0,-,0,-,-
